Out of some 53,000 compounds screened, about 900 (1.7%) showed an effect of 50% or more. Only a selection was taken, and strong results are over-represented in it overall.

The experiment has as its system Mycobacterium tuberculosis. Description: Cornell - Phenotypic assay to identify agents that inhibit growth of Mycobacterium tuberculosis. Further details: scale not given: direction of the effect not stated beside the values. To be noted: 10 mM as filed; unlikely as a test dose. Type of experiment: functional.
In the case of `CCS(=O)(=O)CCN1CCC(N(C)Cc2noc(C(C)C)n2)C1` (centres undefined), the “Percent Effect” value is listed as 13.23%. On to `Cn1nccc1-c1cccc(CC2CCN(S(C)(=O)=O)C2)n1` (centres undefined), for which the “Percent Effect” value is recorded as 50.09%. With `Cc1oc(-c2ccsc2)nc1CC(=O)NCC(C)(C)CN(C)C`, the “Percent Effect” value amounted to 3.653%. The same measure for `CC(=O)N1CCC(CSCc2ccco2)CC1`: 7.881%. As to `Cc1ccc(OCCCNC(=O)C2(C)CC(=O)N3C=CC=CC3=N2)cc1` (centres undefined), the “Percent Effect” value is listed as 45.74%.

On to `O=C(NCCC1COc2ccccc2O1)c1ccc(N2CC(O)C2)nc1` (centres undefined), for which the “Percent Effect” value amounted to -14.99%. The same measure for `CCc1cccc(NC(=O)CNc2ccccc2OCCC(=O)OC)c1`: 45.3%.

Turning to `CC(NC(=O)OC(C)(C)C)c1nnc(S(=O)(=O)Cc2ccccc2Cl)o1` (centres undefined), the “Percent Effect” value was determined as 105.8%. Consider `CNc1nc2c(s1)C(c1ccc(Cl)cc1Cl)CC(=O)N2` (centres undefined), for which the “Percent Effect” value is on record as 15.33%. Take `Cn1cccc1C(O)CNC(=O)c1ccc2nsnc2c1` (centres undefined): the “Percent Effect” value was found to be 20.08%. The result for `Cc1cc(N2CCN(C3CCOCC3)CC(C(=O)N(C)C)C2)ncn1` (centres undefined) reads 3.983%.

Consider `COCC1CCN(C(=O)c2cn(Cc3cccc(C(F)(F)F)c3)nn2)C1` (centres undefined), for which the “Percent Effect” value is recorded as 30.37%.

With `CN(C)C(=O)C1CCC2(CCN(C(=O)Nc3ccccc3)CC2)O1` (centres undefined), the “Percent Effect” value is recorded as 2.965%. Take `COc1ccc(OCc2cc(C(=O)N3CCSCC3)n[nH]2)c(Cl)c1`: the “Percent Effect” value came to 54.8%. The result for `O=C(c1cnco1)N1CCC(Cc2cccc3ncccc23)CC1` reads -21.16%; that for `O=C(COc1coc(CN2CCOCC2)cc1=O)c1ccc(Cl)cc1`, 4.659%. In the case of `COc1c(CNCc2nnc3n2CCCCC3)c(C)nn1C.Cl`, the “Percent Effect” value was 31.65%.

As for `Cc1cc(C)nc(N2Cc3cnn(Cc4ccc(F)cc4)c3C2)n1`, the “Percent Effect” value is 1.875%. The same measure for `Cc1c(CN2CCCCC2)c(O)n(CCO)c(=O)c1C#N`: 38.65%; for `Cc1nc(C)c(C(=O)N2CCCC2c2nnc3n2CCCCC3)s1` (centres undefined): 13.16%; for `O=C(O)C(F)(F)F.O=C(O)C(F)(F)F.c1cc(CN2CCc3ncc(CN4CCOCC4)n3CC2)cs1`: -22.34%. The same measure for `O=C(c1n[nH]c2ccccc12)N1CCCC1c1noc(C2CC2)n1` (centres undefined): 50.46%; for `CCNC(=O)NC(=O)CNC(C)(C)c1ccc2c(c1)OCCO2`: 27.43%. `CC(C)c1noc(C2CCN(C(=O)C3CCCO3)CC2)n1` (centres undefined): the “Percent Effect” value worked out at 4.846%. The same measure for `CC(C)CNC(=O)CNC(=O)c1nc(Cc2c(Cl)cccc2Cl)no1`: 50.66%; for `Cc1ccc(C(=O)N2CC(=O)N(Cc3ccco3)CC(O)C2)cc1` (centres undefined): 7.151%; for `O=C(Nc1ccccc1OC1CCOC1)c1[nH]nc2c1CCCC2` (centres undefined): 80.23%. Regarding `CC(C)CC(=O)N1CC[C@H]2C[C@H](c3nccs3)O[C@@H]2C1`, the “Percent Effect” value was determined as 29.2%. On to `COc1ccc(-c2nc(CCNCc3ccncc3)co2)cc1`, for which the “Percent Effect” value is recorded as 44.79%. The result for `Nc1ncc(-c2ccc(C(F)(F)F)cc2)c(C2CCCNC2)n1` (centres undefined) reads 50.32%; that for `COCC1CCN(C(=O)c2cn(Cc3ccccc3C(F)(F)F)nn2)C1` (centres undefined), 62.81%. `Cc1ccc(C2CN(Cc3cccc4[nH]ccc34)CCO2)nc1` (centres undefined): the “Percent Effect” value came out at -22.89%. For `CCS(=O)(=O)N1CCC2(CC1)CN(CC1CCOC1)c1ccccc12.O=C(O)C(F)(F)F` (centres undefined), the “Percent Effect” value was -6.416%. For `CCCNC(=O)NC(=O)CNC(C)(C)c1ccc2c(c1)OCO2`, the “Percent Effect” value is 0.4574%. For `CC(C)c1ccc(NS(=O)(=O)CC2=NC(=O)n3cccc3C2=O)cc1`, the “Percent Effect” value came to 59.8%. Turning to `O=C(C1CC1)N1CCC2(CC1)OCCO2`, the “Percent Effect” value was -14.17%. The result for `OCCN1CCCC(c2cccc(-c3ccccc3F)n2)C1` (centres undefined) reads -3.425%; that for `COCCCNC(=O)Nc1ncc(-c2cccc(OC)c2)n1CCOC`, 20.98%.

For the molecule `Cc1cc(-c2ccccc2)nc(C2CCCN2S(C)(=O)=O)n1` (centres undefined), the “Percent Effect” value was determined as -11.27%.

Regarding `O=C(COCC1CC1)Nc1cc(-c2ccc(Br)s2)n[nH]1`, the “Percent Effect” value turned out to be 108.2%. The same measure for `CN(C)S(=O)(=O)c1ccc(-c2nc(C#N)c(NC(C)(C)C)o2)o1.Cl`: 104.3%.

As for `CCNC(=O)CS(=O)(=O)NC1CCC(C)CC1` (centres undefined), the “Percent Effect” value amounted to -36.82%. Turning to `COc1ccc(C)cc1NC(=O)c1coc(C)n1`, the “Percent Effect” value is listed as 8.355%. As for `CC[C@H](Nc1nc(C(C)C)nc2c1cnn2C)c1ccccc1`, the “Percent Effect” value was 70.75%. As to `Cc1cccc(C2CCCCCN2Cc2cn(C)nc2C)c1` (centres undefined), the “Percent Effect” value is recorded as 15.03%. The same measure for `CC(=O)c1ccc(C(=O)NCc2cccnc2N2CCCC(O)C2)s1` (centres undefined): 26.17%. The same measure for `CC[C@H]1N(CC2CCC2)CCC[C@]12CCC(=O)N2Cc1ccncc1.O=C(O)C(F)(F)F.O=C(O)C(F)(F)F`: 23.16%. Regarding `O=C(c1ccc[nH]1)N(Cc1ccc(O)cc1)CC1CC1`, the “Percent Effect” value is 43.3%.

`CN(C)CCCNC(=O)c1ccccc1NC(=O)c1ccccc1Cl`: the “Percent Effect” value is given as 2.69%. As for `COCCC(=O)N1C[C@H]2CN(Cc3cccnc3)C(=O)[C@H]2C1.O=C(O)C(F)(F)F`, the “Percent Effect” value was 9.901%.

Turning to `Cc1nc2c(c(NCc3cc4ccccc4s3)n1)CCNCC2`, the “Percent Effect” value stood at 31.59%. `CC(Nc1ccc(Br)cc1)c1nc(C2CC2)no1` (centres undefined): the “Percent Effect” value came to 54.33%.

With `C=Cc1cccc(CN(Cc2cnn(C)c2)C2CC2)c1`, the “Percent Effect” value amounted to 14.04%. The result for `CC(NC(=O)NCCCn1cccn1)c1ccccn1` (centres undefined) reads -6.373%. The same measure for `Clc1cc(CN2CCCN3CCCC3C2)c2ncccc2c1` (centres undefined): 58.38%; for `Fc1cccc(CN2CCC(c3n[nH]c4ncccc34)CC2)c1F`: 12.02%. The result for `N#Cc1ncn(CCC(=O)Nc2c(Cl)cccc2Cl)n1` reads 58.03%.

Consider `Cc1cc(CNC(=O)NC(C)c2ccc(N3CCOCC3)cc2)no1` (centres undefined), for which the “Percent Effect” value is listed as -27.63%.

For `Cc1noc(NC(=O)c2ccc(OC(F)(F)F)cc2)n1`, the “Percent Effect” value came out at 104.6%.

Regarding `CCOC(=O)C(C)NC(=O)CCc1ccc(F)cc1` (centres undefined), the “Percent Effect” value is 12.11%. The result for `COc1ccccc1OCC(=O)NS(=O)(=O)c1ccccc1Br` reads 29.83%; that for `Cc1nn(C)c2nc(-c3ccccn3)nc(NCCC3CCCN3C)c12` (centres undefined), -44.58%; that for `CCCN1C[C@H]2CC[C@@H]1CN(Cc1ccc(-n3cccn3)cc1)C2`, 53.91%.

`Cc1cc(N(C)C)nc(C2(C)CCCN2C(=O)c2cncnc2C)n1` (centres undefined): the “Percent Effect” value was determined as -9.352%. For `CC1CCC(NS(=O)(=O)CC(=O)NCC2CCC2)CC1` (centres undefined), the “Percent Effect” value is reported as 57.41%. The same measure for `CCc1ncc2c(n1)CN(Cc1nc(-c3ccco3)oc1C)CC2`: -14.23%; for `Cc1c(OCC(=O)NCc2ccccc2)c(=O)ccn1C`: 2.776%; for `CC(c1nc(C2CC2)no1)N1CCN(Cc2ccccc2)CC1` (centres undefined): 2.279%. The same measure for `Cc1cnc(CN2CCC(N(C)Cc3nnc(C4CC4)n3C)C2)cn1` (centres undefined): 8.133%. The same measure for `CC(c1nnc(-c2ccccc2)o1)N1CCc2cncnc2C1` (centres undefined): -7.255%; for `Cc1nc(C2CCCNC2)nc2c1CCCN2Cc1ccccn1.Cl.Cl` (centres undefined): 10.21%. Turning to `Cc1nnc(NC(=O)c2cc(S(=O)(=O)N3CCSCC3)c[nH]2)s1`, the “Percent Effect” value came to -1.205%.

As for `CC(Cc1ccco1)NS(=O)(=O)N1CCCCC1` (centres undefined), the “Percent Effect” value was 35.85%. Regarding `Cc1noc(C)c1CN1CCC2(CC1)NC(=O)CC2c1cnn(C)c1` (centres undefined), the “Percent Effect” value is given as 47.68%. The same measure for `CCSc1nnc(N(CCC#N)CCC#N)s1`: 19.26%. Take `COc1ccc(N(C(=O)c2ccccn2)C(C)C)cc1F`: the “Percent Effect” value amounted to 9.62%. The same measure for `CCN(C(=O)c1nc2c(s1)CCCN2c1ccc(C)nn1)C(C)C`: 10.96%; for `c1nc(CCNc2nc(C3CC3)nc3c2CCNCC3)c[nH]1`: 8.345%.

As to `COC(=O)C(NC(=O)c1ccco1)c1cc(F)ccc1F` (centres undefined), the “Percent Effect” value was 104.5%. In the case of `CC(=O)N1CCCC1CCc1ccnc(-c2cncnc2)c1` (centres undefined), the “Percent Effect” value was 56.86%. On to `CCc1nc2ccccc2c(=O)n1CC1(O)CCN(CC(=O)OC)CC1`, for which the “Percent Effect” value is recorded as 13.86%.

In the case of `Cc1nc2c(c(C)c1CC(=O)Nc1ccnn1C(C)C)c(=O)[nH]n2C`, the “Percent Effect” value stood at -6.05%.

On to `COc1cccc(N2CCN(Cc3cc(C)cc(F)c3)CC2=O)c1`, for which the “Percent Effect” value came out at 45.53%. The result for `O=C(NC(Cc1ccsc1)c1nccs1)C1CC1` (centres undefined) reads 1.52%. As for `O=C(NCCn1ccnc1)N1CCN(Cc2cccs2)CC1`, the “Percent Effect” value is reported as -4.677%. On to `CCc1csc(CNc2nc3c(s2)c(C)nn3C)n1`, for which the “Percent Effect” value is recorded as -15.98%. The same measure for `CN(C)[C@H]1CCN(c2nc(C(C)(C)C)nc3c2cnn3C)C1`: 15.83%; for `O=C(C1CCC1)N1C[C@@H]2CCN(c3cccnc3)C[C@@H]2C1.O=C(O)C(F)(F)F`: -17.68%. With `CC(CNC(=O)Nc1ccc(F)cc1-n1cccc1)N1CCOCC1` (centres undefined), the “Percent Effect” value was determined as 31.56%. The result for `COc1cccc(C(=O)Nc2n[nH]c(C3CCCO3)n2)c1` (centres undefined) reads 12.47%; that for `COc1ccccc1NC(=O)CC(C)NCc1scnc1C` (centres undefined), -11.77%; that for `Cc1ccc(CSc2nc(N)cc(NCCC(=O)N3CCCC3)n2)cc1`, 88.28%. For `NS(=O)(=O)NCc1cc(-c2ccco2)n(CC(F)(F)F)n1`, the “Percent Effect” value was 5.494%.

Consider `CC(C)N1CC(n2ccnc2-c2nccn2C)CC1=O` (centres undefined), for which the “Percent Effect” value was -23.92%. The same measure for `COc1ccccc1OCCNCCn1cccn1`: 4.031%; for `Cc1cc(C)n(-c2nc(NCCCO)c3c4c(sc3n2)CCCC4)n1`: 82.78%. For `Cc1ccc(C2(CN3CCN(Cc4cncn4C)CC3)CC2)cc1.Cl`, the “Percent Effect” value is listed as -21.08%. The same measure for `CCNC(=O)C1(CC2CC(c3ccccc3OC)=NO2)CCOCC1` (centres undefined): -45.09%; for `Cc1noc(C)c1-c1cccc(C2CCN(S(=O)(=O)N(C)C)CC2)n1`: 42.71%. Take `Cc1cccc(NC2CCN(C(=O)Nc3cc(F)ccc3F)CC2)n1`: the “Percent Effect” value stood at 0.502%. With `CS(=O)(=O)N1CCCCC1c1ccc(Nc2cnccn2)nc1` (centres undefined), the “Percent Effect” value was 21.12%. The result for `O=C(CN1CCCC1Cn1cncn1)Nc1ccnn1C1CCCC1` (centres undefined) reads 39.34%. `Cc1nc(NCCO)cc(C(C)Cn2nc(C)c(C)c2C)n1` (centres undefined): the “Percent Effect” value is given as -14.61%.

Consider `CN1CCN(c2nc(O)cc(Cc3ccccc3F)n2)CC1`, for which the “Percent Effect” value is given as 10.81%.

The values above are taken from ChEMBL document CHEMBL3988442, “University of Dundee, Small-Polar-MMV Screening Library” (2021).
